Compound activity (PubChem BioAssay)
Vif-APOBEC3G blk – blocks the Vif interaction with human APOBEC3G; Q9HC16; HeLa A3G-eYFP + Vif (tagged APOBEC3G with the HIV-1 protein that degrades it), YFP fluorescence, overnight; Potency, µM (top dose mostly 46.1 µM), for the others: top-dose activity, negative = active, most hits filed as inhibitors; 0.076% of 410,000 active; further: potency means the concentration at half of the fitted maximal effect; on the % scale 0 is the no-effect control and ±100 the full control effect; nearly all actives have a fitted effect of over 60% in size
Target sequence (Q9HC16 whole entry, looked up): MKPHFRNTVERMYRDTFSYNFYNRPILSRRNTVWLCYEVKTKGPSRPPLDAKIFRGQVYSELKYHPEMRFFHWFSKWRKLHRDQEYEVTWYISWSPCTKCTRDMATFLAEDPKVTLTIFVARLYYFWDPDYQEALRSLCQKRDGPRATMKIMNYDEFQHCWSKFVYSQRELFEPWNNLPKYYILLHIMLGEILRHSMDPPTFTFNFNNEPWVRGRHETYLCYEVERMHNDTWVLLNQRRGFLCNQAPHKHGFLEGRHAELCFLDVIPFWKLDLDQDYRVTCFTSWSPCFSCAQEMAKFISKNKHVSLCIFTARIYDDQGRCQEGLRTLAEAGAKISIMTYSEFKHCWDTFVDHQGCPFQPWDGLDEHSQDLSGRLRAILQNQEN
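HeLa cells stably expressing Vif and C-terminally eYFP-tagged A3G, seeded overnight at 37 deg C, then exposed to compound by pintool overnight at 37 deg C. Rise in yellow fluorescence (Ex 488/Em 500-530, Acumen) marks blocked Vif-driven A3G degradation.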
Giardia kill – Giardia lamblia killing | 0.15% of 340,000 active | Giardia lamblia trophozoite viability | activity change, % at 7.66 µM, hits read low; in the data active means activity change below about -80%; inconclusive means between about -30% and that limit;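 further: parasites exposed to compound for two days anaerobically before the ATP read; on the % scale 0 is the no-effect control and ±100 the full control effect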
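Giardia trophozoites, 100 cells per well, were exposed to compounds for 48 hrs at 37 deg C under anaerobic conditions; viability was then read as ATP content by bioluminescence after 15-30 min at room temperature.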
SW480 rereplic – induces DNA re-replication in SW480 colon adenocarcinoma cells; SW480 DNA re-replication, Hoechst DNA content imaging, 48 h; Potency, µM (series often up to 46.1 µM), without a hit: at the top dose re-replication activation, usual class: activators; 1.8% of 340,000 active; further: potency means the concentration at half of the fitted maximal effect; % of control where 0% means no effect; nearly all actives have a fitted effect of over 55% in size
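First, 250 cells per well were seeded. Next, compound or vehicle (23 nL) was pinned in, plates sat 48 hr at 37 C. Finally Hoechst was added for 40 min before fluorescence scanning.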
MCF10A rereplic – DNA re-replication induction in MCF 10a cells. MCF 10A DNA re-replication, Hoechst nuclear intensity, 48 h. Potency, µM (doses to about 46.1 µM), for the others: at the top dose activity, positive = re-replication, actives largely listed as activators. 2.9% of 350,000 active. AID 624296; further: potency means the concentration at half of the fitted maximal effect; % of control where 0% means no effect; nearly all actives have a fitted effect of over 50% in size
IL-1B inflam inh – blocks inflammasome-driven IL-1 beta release; THP-1 LPS/ATP IL-1B secretion, AlphaLISA, 16 h; active compounds read low; activity change, % at 57.5 µM; 4.7% of 360,000 active; in the data active means activity change below about -50%; inconclusive means mostly about -30% to -49%; further: on the % scale 0 is the no-effect control and ±100 the full control effect
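Secreted IL-1B measured by AlphaLISA bead assay after 16 h compound exposure of THP-1 cells; compounds (final up to 57.5 uM) added 1 h before LPS (250 ng/mL) and ATP (1.25 mM) stimulation; lower signal means less secretion.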
Vif-APOBEC3F blk – blocks the Vif interaction with APOBEC3F | HeLa A3F-eYFP + Vif (tagged APOBEC3F with the HIV-1 protein that degrades it), YFP fluorescence increase | 0.2% of 390,000 active | AID 602313 | Potency, µM (series often up to 46.1 µM), for the others: at the top dose activity, negative = active; further: potency means the concentration at half of the fitted maximal effect; % of control where 0% means no effect; nearly all actives have a fitted effect of over 65% in size
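Fluorescence increase (Ex 488/Em 500-530) after overnight compound treatment at 37 deg C flags inhibition of Vif-driven A3F-eYFP loss in stable HeLa A3F-eYFP/Vif cells seeded overnight beforehand.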
Active calls of the source: *; ? = inconclusive; . = no result shown. Only some compounds are listed: those with a hit (about 6.9% of all), similar ones and a draw of the others. Unless noted, the call rests on the fitted dose curve; in most records, active means well fitted curve in the direction sought with a large enough effect; inconclusive means small, poorly fitted or top-dose-only effect, or another doubt; inactive means no such curve, though single readings can be large; an effect the other way counts as inactive or inconclusive.

SMILES	Vif-APOBEC3G blk	Giardia kill	SW480 rereplic	MCF10A rereplic	IL-1B inflam inh	Vif-APOBEC3F blk
N#Cc1c(N)nc(SCc2ccccc2)c(C#N)c1-c1ccco1	-11%	1	-3%	16%	-73*	?
Cn1cc(CN2CCN(c3ncccn3)CC2)c(-c2cccc(Cl)c2)n1	0%	-6	6%	21µM*	?	-5%
CC(=O)c1cccc(NC(=O)CSc2nc3c(=O)n(C)c(=O)n(C)c3n2C)c1	-8%	.	.	.	.	-2%
Cc1ccccc1C(=O)Nc1ccc(S(=O)(=O)N2CCC(c3nc4ccccc4s3)CC2)cc1	-3%	.	.	.	.	0%
CCc1cc(C(=O)Nc2ccc(OC)nc2)sc1C	-1%	-3	2%	10%	0	-31%
O=S(=O)(c1cccc2ccccc12)N1CCN(c2nc(-c3cccs3)nc3ccccc23)CC1	.	7	.	.	.	.
Cc1ccc(C(O)(c2ccccc2)c2ccccc2C(C)N(C)C)c(C)c1 (centres undefined)	4%	3	-3%	-1%	-68*	-23%
CCCn1nnc(NC(=O)c2ccccc2Br)n1	0%	8	5.2µM*	18µM*	10	0%
CN1CCN(c2ccccc2NC(=O)c2ccc([N+](=O)[O-])o2)CC1	-11%	-92*	2.3µM*	15µM*	-9	-1%
C=C(C)C(=O)Nc1nnc(-c2cccs2)s1	-5%	17	19%	10µM*	31	0%
CCCN(CCC)S(=O)(=O)c1cccc(-c2csc(C)n2)c1	-1%	25	1%	-1%	-55*	1%
Cc1ccc(F)cc1NC(=O)/C=C/c1ccc(S(=O)(=O)N2CCOCC2)cc1	-1%	-5	0%	2%	-24	-8%
Brc1ccc(-c2ccc(/C=N/Nc3nc(N4CCOCC4)nc(N4CCOCC4)n3)o2)cc1	0%	-18	?	5%	?	7%
COC(=O)CN1C(=O)CSc2ccc(S(=O)(=O)Nc3c(C)cc(C)cc3C)cc21	-5%	.	.	.	.	1%
Cc1cccc(-n2cc(CNCCc3nc(C)cc(C)n3)c(-c3cccc(F)c3)n2)c1	0%	11	23µM*	4.1µM*	?	0%
O=C(CCl)NCc1c(Cl)cccc1-n1cccc1	0%	-16	25%	18µM*	-76*	4%
CCCCOC(=O)c1cccc(NC(=O)c2cc3ccccc3o2)c1	4%	.	.	.	.	-9%
Clc1cccc(N2CCN(c3nc4ccccc4c4nc(-c5ccccc5)nn34)CC2)c1	2%	.	.	.	.	-9%
Cc1nc([N+](=O)[O-])cn1CC(=O)c1ccccc1	-2%	-3	4%	3%	18	-11%
CC(C)N(C(=O)[C@H]1C[C@H](CC(=O)NCCN2CCOCC2)C(=O)N2CCc3c([nH]c4cc(-c5ccco5)ccc34)[C@]12C)C(C)C	-3%	-10	16µM*	-38%	?	5%
CC(C)(C)C1CCc2sc(C(=O)NNC(=O)CCl)cc2C1 (centres undefined)	-2%	-1	?	?	-98*	4%
CCN(CC)c1ccc(NC(=O)c2c(C)nn(-c3ccc(F)cc3)c2-n2cccc2)c(C)c1	0%	.	.	.	.	1%
CCC(=O)N1CCc2cc(S(=O)(=O)CCC(=O)NCc3ccco3)ccc21	-48%	4	?	8.2µM*	32	-9%
Cc1ccc(C)c(C(=O)OCC(=O)Nc2cccc(S(=O)(=O)NC3=NCCCCC3)c2)c1	1%	16	-2%	-2%	-69*	5%
C/C(=N\NC(=O)COc1ccc(C)cc1[N+](=O)[O-])c1cccs1	-1%	5	?	12%	-16	-15%
SMILES	Vif-APOBEC3G blk	Giardia kill	SW480 rereplic	MCF10A rereplic	IL-1B inflam inh	Vif-APOBEC3F blk
O=C(NCC(c1cccs1)S(=O)(=O)c1cccs1)c1cccc(F)c1 (centres undefined)	2%	.	.	.	.	-9%
CCCCNc1c(-c2ccc(-c3ccc(C(C)=O)cc3)c(OC)c2)nc2cnccn12	?	22	23µM*	21µM*	0	-24%
Cc1c(C(C)C)c(=O)n(-c2ccc(S(=O)(=O)NC3CCCCC3)cc2)n1C	0%	-2	-14%	?	-54*	14%
CCCn1c(=N)n(CC(=O)c2ccc(Cl)cc2)c2ccccc21	2%	-5	14%	?	-66*	-8%
Cc1cc(SCC(=O)N/N=C/c2ccco2)nc2ccccc12	-2%	-7	7%	-7%	21	0%
C/C(=N\Nc1nc(C)cc(C)n1)c1ccc(N2CCOCC2)cc1	0%	-8	?	?	0	1%
COc1ccccc1NC(=O)C1=C(C)Nc2nc(SCc3ccccc3)nn2C1c1ccccn1 (centres undefined)	0%	.	.	.	.	-10%
COc1cccc(CNC(=O)Nc2ccc3c(c2)N(C)C(=O)c2ccccc2S3)c1	-1%	.	.	.	.	-1%
CCCCn1c(=O)c2oc3ccccc3c2n(CC(=O)Nc2cccc(Cl)c2C)c1=O	-1%	.	.	.	.	-19%
COc1ccc(OC)c(/C=C/c2ccc3ccccc3[n+]2C)c1	1%	.	.	.	.	.
CCCCc1ccc(NC(=O)N2CCN(c3cc(C)nc4ccccc34)CC2)c(C)c1	2%	-12	21µM*	17%	-67*	3%
COc1ccc(NC(=S)Nc2ncccc2C)cc1OC	-5%	-22	-4%	?	-24	15%
CC(=O)N1c2ccccc2CC1C(=O)N1CCN(c2cc(Cl)ccc2C)CC1 (centres undefined)	-1%	.	.	.	.	0%
CCC1CCc2sc(C(=O)NC3CCN(Cc4ccccc4)CC3)cc2C1 (centres undefined)	0%	-6	?	?	-74*	11%
CC(CCc1ccccc1)NC(=O)c1ccc(NC(=O)c2cccc(Br)c2)cc1 (centres undefined)	0%	14	?	18µM*	-4	-2%
Cc1ccc(/C=C/c2ccc(N(C)C)cc2)[n+](C)c1	11µM*	-6	-2%	-11%	-2	?
Cc1ccc(CN2C(=O)C(CC(C)C)Nc3ncnc(N4CCN(c5ccccn5)CC4)c32)cc1 (centres undefined)	-9%	40	1%	?	-56*	0%
COc1ccccc1C(=O)Nc1ccc(C)cc1C(=O)c1ccccc1	-1%	-22	12%	13%	-7	-1%
COc1ccc(NCc2cc3cc4c(cc3n(CC(=O)Nc3ccc(C)cc3C)c2=O)OCO4)cc1	1%	.	.	.	.	-1%
